# In the library only some 2.9% were active in any assay of this set; here they are far more common.
# EBNA-1 inhibitor = blocks EBNA-1 binding to DNA. inhibition, % at 14.8 µM. 300,000 tested, 0.34% active. AID 1950. EBNA-1 DNA binding, fluorescence polarization; in the data active = inhibition above about 28%
# PAFAH2 FP inh = inhibitors of human PAFAH2; recombinant PAFAH2, FP-rhodamine activity probe, fluorescence polarization; AID 492956; 340,000 tested, 0.99% active; inhibition, % at 3.39 µM; Q99487;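 active = inhibition above the mean over all tested compounds plus 3 SD, cut at about 30% in these data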;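 also: inhibitors block probe labeling of enzyme so polarization drops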
# rCAG binder = molecules binding r(CAG) RNA repeats | r(CAG) RNA repeat, TO-PRO-1 dye displacement fluorescence | inhibition, % at 3 µM | 370,000 tested, 1.3% active;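 active = inhibition above the plate cutoff, the mean of all test compounds on that plate plus 3 SD, cut at about 35% in these data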;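 also: higher means more dye released from RNA so lower well fluorescence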
# PAFAH1B2 inh = blocks human PAF acetylhydrolase 1b catalytic subunit 2 | 340,000 tested, 1.2% active | P68402 | recombinant PAFAH1B2, FP-rhodamine activity probe, fluorescence polarization | inhibition, % at 3.39 µM;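 active = inhibition above the mean of all tested compounds plus 3 SD, cut at about 24% in these data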
# PAFAH1B3 inh = inhibitors of human PAFAH1B3 | recombinant PAFAH1B3, FP-rhodamine probe, fluorescence polarization | 340,000 tested, 0.28% active | inhibition, % at 3.39 µM;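 active = inhibition above the screen-wide average of all tested compounds plus 3 SD, cut at about 25% in these data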
# Target sequence (Q15102 whole entry, looked up): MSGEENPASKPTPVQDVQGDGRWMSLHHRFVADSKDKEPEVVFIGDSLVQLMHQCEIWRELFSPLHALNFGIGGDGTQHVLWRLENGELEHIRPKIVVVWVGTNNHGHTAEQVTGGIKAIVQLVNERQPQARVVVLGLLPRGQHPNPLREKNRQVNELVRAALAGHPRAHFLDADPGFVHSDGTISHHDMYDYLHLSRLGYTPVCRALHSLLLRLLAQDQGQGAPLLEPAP
# ZTA DNA inh = ZTA (EBV) inhibition in EBNA-1 counter-screen | P03206 | inhibition, % at 11 µM | ZTA-DNA binding, fluorescence polarization | 320,000 tested, 0.15% active | AID 2234; in the data active = inhibition above about 33%
# Target sequence (P03206 whole entry, looked up): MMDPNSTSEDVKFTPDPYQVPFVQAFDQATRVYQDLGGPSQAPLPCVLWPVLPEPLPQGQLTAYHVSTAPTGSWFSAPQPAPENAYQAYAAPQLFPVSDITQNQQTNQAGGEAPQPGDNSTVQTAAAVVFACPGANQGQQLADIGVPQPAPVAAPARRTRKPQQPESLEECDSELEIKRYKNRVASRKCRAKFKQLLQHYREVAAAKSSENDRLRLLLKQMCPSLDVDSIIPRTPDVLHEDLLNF
# rCAG binder conf = r(CAG) RNA repeat binding, confirmation; shares compounds with rCAG binder; TO-PRO-1 dye displacement fluorescence; inhibition, % at 3 µM; 4,300 tested, 70% active; AID 652065;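 active = inhibition above a per-plate cutoff, the mean inhibition of sample wells plus 3 SD, cut at about 35% in these data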;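 also: loss of TO-PRO-1 fluorescence as compound displaces dye from 1x1 AA loop RNA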
# DNA CAG counter = counter-screen for rCAG RNA binders: DNA CAG dye complex inhibitors | shares compounds with rCAG binder | d(CAG) DNA oligo TO-PRO-1 dye displacement, fluorescence | inhibition, % at 3 µM | 4,300 tested, 94% active | AID 652068;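 active = inhibition above its plate's cutoff, the mean test-well inhibition plus 3 SD, cut at about 4.8% in these data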;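 also: hits displace the dye from DNA and so lower well fluorescence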
# dCAG dye DR = counter-screen for rCAG binders: inhibitors of DNA CAG TO-PRO-1 complex | IC50, µM | DNA CAG/GTC duplex TO-PRO-1 dye displacement fluorescence | 250 tested, 20% active | shares compounds with rCAG binder | AID 686960; in the data active = IC50 below about 10 µM
# Numbers stand for hits; – = inactive; · = not tested or not shown.
SMILES,EBNA-1 inhibitor,PAFAH2 FP inh,rCAG binder,PAFAH1B2 inh,PAFAH1B3 inh,ZTA DNA inh,rCAG binder conf,DNA CAG counter,others
COc1cc(/C=C2\SC(=Nc3ccccc3)N(Cc3ccco3)C2=O)ccc1OC(C)C(=O)O (stereo not drawn),–,–,66.9,–,–,–,70.6,28.9,dCAG dye DR=–
Cc1ccc(S(=O)(=O)N2CCOCC2)cc1NC(=O)COC(=O)c1ccc(Cl)nc1,·,–,–,–,–,·,·,·,
CCOC(=O)c1sc(N2C(=O)C(O)=C(C(=O)c3ccco3)C2c2cccc(Cl)c2)nc1C (stereo not drawn),–,–,74,–,–,–,57,19,
NC(=S)n1[nH]c(-c2ccc([N+](=O)[O-])cc2)c(N=Nc2ccc(O)cc2)c1=O,–,–,–,–,–,–,·,·,
COc1ccc(Cl)c(NC(=O)C/C(C)=N/NC(=O)CCc2ccccc2)c1,–,–,37,–,–,–,–,–,
O=C(O)CCn1cc(/C=C\C(=O)c2ccc(Cl)cc2)c(-c2cccc(Br)c2)n1,–,–,63,46,–,–,82,45,
CC(Cc1ccccc1)NC(=S)CN1CCCC1=S (stereo not drawn),–,–,–,–,–,–,·,·,
Cc1cc2c(Nc3ccc(O)cc3)ncnc2s1,·,–,–,–,–,·,·,·,
O=S(=O)(Nc1ccc(Cl)cc1NS(=O)(=O)c1ccccc1)c1ccccc1,·,–,81,–,–,·,73,38,
COc1ccc(NS(=O)(=O)c2ccc3nc(COc4ccc5ccccc5c4)[nH]c3c2)cc1,–,–,51,–,–,–,–,14,
CN(Cc1cccc(Cl)c1)C(=O)C1CCC(=O)N(C2CC2)C1 (stereo not drawn),–,–,–,–,–,–,·,·,
CCCCS(=O)(=O)N1C2=NC3=C(C(=O)N(CCOC)C3=O)C3N(C)c4ccccc4[C@]23C[C@H]1CO (stereo partly drawn),·,·,–,·,·,·,·,·,
COc1ccc2c(c1)CNC2CS(=O)(=O)NC1CCCC1 (stereo not drawn),·,·,–,·,·,·,·,·,
C=C1CCC2C(C)(C)CCC[C@]2(C)[C@H]1CC1=C(O)C(=O)C(CO)=CC1=O (stereo partly drawn),·,·,45,·,·,·,–,7.3,
CC[C@H](CCCc1ccccc1OC)CCS(=O)(=O)N(C)C,·,·,–,·,·,·,·,·,
COc1ncc(-c2cc(C(C)=O)c3n(c2=O)CCC3)c(OC)n1,·,·,–,·,·,·,·,·,
O=C1C(=Cc2ccco2)C(=O)c2ccccc21,–,–,–,–,–,–,·,·,
Cc1ccc(C)c(/C=C(\C(=O)O)c2ccc(S(=O)(=O)N3CCCCC3)s2)c1,–,–,46.7,–,–,–,45.2,18.5,
CCOC(=O)C1=C(C)N=c2s/c(=C\c3ccc(OCC(=O)O)cc3)c(=O)n2C1c1ccc(OC(C)C)cc1 (stereo not drawn),–,–,64.5,–,–,–,85.0,54.5,
Cc1cc(Oc2ccc(Cl)cc2)nc(-c2ccccn2)n1,–,–,88.0,–,–,–,–,–,
O=C(Nn1c(O)c(C=C2N=c3ccccc3=N2)sc1=S)c1cccc(Cl)c1,–,–,73,–,–,–,43,15,
COc1ccc(CC(=O)Nc2ccc(C(=O)Nc3ccccc3C(=O)O)cc2)cc1OC,–,–,59,–,–,–,42,9.9,
O=C(CCN1C(=O)/C(=C/c2cccs2)SC1=S)Nc1ccc(C(=O)O)cc1,–,–,48,–,–,–,35,8.1,
COc1cccc(NC(=S)N(Cc2ccc(Cl)cc2)Cc2ccc(C(=O)O)cc2)c1,–,–,53,–,–,–,42,11,
C/C(=N\OCc1nc2ccccc2c(=O)n1/N=C/c1cc(C)cc([N+](=O)[O-])c1O)c1ccccc1,–,–,56,–,–,–,64,25,
SMILES,EBNA-1 inhibitor,PAFAH2 FP inh,rCAG binder,PAFAH1B2 inh,PAFAH1B3 inh,ZTA DNA inh,rCAG binder conf,DNA CAG counter,others
Cc1noc(NS(=O)(=O)c2ccc(N/C=C\C(=O)c3ccc(F)cc3)cc2)c1C,–,·,36,·,·,–,43,7.9,
O=C(O)c1cccc(NS(=O)(=O)c2ccc(-c3ccc(S(=O)(=O)Nc4cccc(C(=O)O)c4)cc3)cc2)c1,–,–,43,–,–,–,–,–,
O=[N+]([O-])c1ccc(N/N=C/c2ccc(O)c(O)c2O)c(S(=O)(=O)N2CCOCC2)c1,·,–,69.1,–,–,·,83.5,51.8,
COc1cccc(-c2nnc(SCC(=O)Nc3ccc(Oc4ccccc4)cc3)n2Cc2ccco2)c1,·,·,–,·,·,·,·,·,
Cc1ccc(NC(=S)Nc2ccc3[nH]c(=O)[nH]c3c2)cc1,–,–,–,–,–,–,·,·,
Cc1ccc(S(=O)(=O)c2c(N)n(NC(=O)c3ccccc3C)c3nc4ccccc4nc23)cc1,–,–,35.5,–,–,–,35.6,13.3,
Cc1cccc(OCC(=O)Nc2cccc(C(=O)Nc3ccccc3C(=O)O)c2)c1,–,–,71,–,–,–,66,29,
COc1ccc(CCN(Cc2cccs2)S(=O)(=O)c2ccccc2)cc1OC,·,·,–,·,·,·,·,·,
Cc1ccc(C)c(NC(=O)CSc2ccc(-c3cccs3)nn2)c1,–,–,–,–,–,–,·,·,
O=C(Nc1nnc(SCc2cccc3ccccc23)s1)C1COc2ccccc2O1 (stereo not drawn),–,–,49.8,–,–,–,39.5,8.2,
N#Cc1c(-c2ccccc2)cc(C2CC2)nc1SCC(=O)O,–,–,–,–,–,–,·,·,
O=C(Nc1ccc(F)cc1)OCc1cn(Cc2cccc(F)c2)nn1,·,·,–,·,·,·,·,·,
CCCc1cc2c(-c3ccccc3)cc(=O)oc2cc1OCc1ccc(C(=O)O)o1,–,–,57,–,–,–,73,27,dCAG dye DR=–
C/C=C/c1ccc([C@@H]2[C@H](CO)N(S(C)(=O)=O)[C@H]2CN(C)C(=O)CC)cc1,·,·,–,·,·,·,·,·,
CC(C)Oc1ccc(C(CC(=O)O)Cc2ccccc2)cc1 (stereo not drawn),–,–,–,–,–,–,·,·,
N#Cc1c(NC(=O)c2ccc(Cn3cc(Br)cn3)o2)sc2c1CCCCC2,–,–,–,–,–,–,·,·,
COc1ccc(C)cc1NC(=S)NC12CN3CN(CN(C3)C1)C2,–,·,·,·,·,–,·,·,
O=C(/C=C/c1c(F)cccc1Cl)NCc1ccc2c(c1)OCO2,–,–,–,–,–,–,·,·,
Cc1ccc(S(=O)(=O)N2CCCC2)s1,–,–,–,–,–,–,·,·,
CC1(C)N=C(c2ccc(Cl)cc2)C(=O)N1,–,–,–,–,–,–,·,·,
Cc1ccc(N(CC(=O)N/N=C/c2cc(C)n(-c3ccccc3C)c2C)S(C)(=O)=O)cc1,–,–,–,–,–,–,·,·,
CC1CC(C)CN(C(=O)COC(=O)/C=C/c2ccco2)C1 (stereo not drawn),·,–,–,–,–,·,·,·,

# Screening data from PubChem.
